# This is a sample that favours compounds with a hit; in the whole collection about 0.89% have one here.
# AGP1-GFP MLPCN: alters AGP1-GFP fluorescence in TOR pathway yeast screen. AID 2066. hit rate 0.02% among 320,000. S. cerevisiae AGP1-GFP multiplex flow cytometry, 3 h; GFP as percent of DMSO wells. GFP response vs DMSO, % at 10 µM;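 active = GFP response relative to DMSO above a set limit, near screen average plus 3 SD, cut at about 150% in these data; inconclusive = fewer than 70 cells counted for the yeast strain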;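 note: median GFP channel fluorescence of the gated AGP1 strain per well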
# MEP2 TOR yeast: yeast TOR pathway MEP2-GFP modulation. S. cerevisiae MEP2-GFP strain, flow cytometry GFP, 3 h; 100% = DMSO control level. GFP response vs DMSO, % at 10 µM. hit rate 0.51% among 330,000. AID 2016;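 active = GFP response versus DMSO above a set limit, roughly screen mean plus 3 SD, cut at about 180% in these data; inconclusive = fewer than 70 cells counted for a yeast strain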;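 note: median GFP fluorescence of the barcode-gated MEP2-GFP cells per well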
# LAP4-GFP MLPCN: alters LAP4-GFP fluorescence in TOR pathway yeast screen | S. cerevisiae LAP4-GFP multiplex, flow cytometry GFP, 3 h; median GFP as percent of DMSO wells | GFP response vs DMSO, % at 10 µM | hit rate 0.34% among 320,000 | AID 2023;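 active = GFP response vs DMSO above a set limit, about the screen mean plus 3 SD, cut at about 150% in these data; inconclusive = under 70 cell events counted for the yeast strain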
# RPL19A TOR yeast: yeast TOR pathway RPL19A-GFP modulation | S. cerevisiae RPL19A-GFP strain, flow cytometry, 3 h; stronger effect = lower value | percent response vs DMSO, % at 10 µM | hit rate 0.3% among 330,000;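 active = percent response vs DMSO below 50%; inconclusive = fewer than 70 events counted for the yeast strain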;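 note: median channel GFP fluorescence of the barcoded RPL19A-GFP strain; ratio of sample median GFP to plate DMSO average so 100% = DMSO; lower means less RPL19A-GFP as with rapamycin TOR inhibition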
# CIT2 TOR yeast: alters CIT2-GFP fluorescence in TOR pathway yeast screen; S. cerevisiae CIT2-GFP strain, flow cytometry, 3 h; 100 means same as DMSO wells; GFP response vs DMSO, % at 10 µM; hit rate 0.065% among 320,000;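 active = GFP response relative to DMSO above a set limit, near the screen mean plus 3 SD, cut at about 150% in these data; inconclusive = Fewer than 70 cells measured for a yeast strain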;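 note: ratio of well median GFP fluorescence to mean of DMSO wells on the plate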
# Starred values were filed as active, the others as inactive; ? = inconclusive; / = no result shown; ! = a repeat was not active; [ ] = remark or other dose.
SMILES,AGP1-GFP MLPCN,MEP2 TOR yeast,LAP4-GFP MLPCN,RPL19A TOR yeast,CIT2 TOR yeast
CCc1ccc(-c2cc3c(=O)n(CC(=O)N4CCCCCC4)nc(C)n3n2)cc1,101,101,101,98,98
CC(=O)NC(=S)NNC(=O)CCc1ccccc1,101,100,107,95,94
Cc1cc(C)cc(N(C(=O)c2csnn2)C(C(=O)NC2CCCC2)c2cccnc2)c1 (stereo unspecified),17,184*[may fluoresce violet],92,57,?
COc1ccccc1OCC(=O)NC1CCCc2ccccc21 (stereo unspecified),93,99,92,101,87
CCC(C)(C)C1CCC(NC(=O)N2CCN(c3ccccc3O)CC2)CC1 (stereo unspecified),104,108,98,107,112
Cn1c2ccc(F)cc2c2nc3ccccc3nc21,95,103,77,100,104
COc1ccc(NC(=O)Cc2nnc(SCC(=O)NC3CCCCC3C)n2C)cc1 (stereo unspecified),101,102,99,102,100
COC(=O)N/N=C/c1cc(C)n(-c2cccc3ccccc23)c1C,19,144,75,44*[may fluoresce violet],?
Cc1ccc([N+](=O)[O-])cc1NC(=O)C(C)N1CCCCC1 (stereo unspecified),19,185*[may fluoresce violet],73,49*[may fluoresce violet],?
COc1ccccc1NC(=O)c1nc[nH]c1C(=O)Nc1ccccc1OC,/,558*[may fluoresce violet],118,42*[may fluoresce violet],?
CN(C)S(=O)(=O)c1ccc(Cl)c(-c2nnc3n2CCCCC3)c1,92,96,85,91,88
O=C(NCCc1ccccc1)C(c1ccc(F)cc1)N(C(=O)c1csnn1)C1CC1 (stereo unspecified),?,201*[may fluoresce violet],57,28*[may fluoresce violet],?
CCOc1ccccc1C(=O)NCC(=O)N1CCN(Cc2ccc3c(c2)OCO3)CC1,105,103,103,102,93
COC(=O)c1cc2n(n1)CCN(Cc1ccc(C)cc1)C2=O,?,205*[may fluoresce violet],79,59,?
O=C1Nc2ccccc2/C1=C/C(=O)c1cccs1,?,162,129,54,?
COc1ccc(S(=O)(=O)N(CC(=O)N2CCOCC2)c2ccc(F)cc2)cc1OC,?,221*[may fluoresce red and violet],80,?,?
CCCCOc1cccc(/C=C(\C#N)C(=O)NC2CC2)c1,83,100,175*,98,120
COc1cccc(NC(=O)Cc2ccccc2)c1,78,86,108,98,87
CCOc1ccc(N/C(SC)=C(/C#N)C(N)=O)cc1,108,105,106,106,103
Cc1ccc(OCc2ccc(C(=O)Nc3nccs3)o2)cc1C,?,255*[may fluoresce violet],76,15*[may fluoresce violet],?
COc1ccc(NC(=O)c2csc(Cc3ccccc3)n2)cc1,18,530*[may fluoresce violet],103,45*[may fluoresce violet],?
Cc1ccc(S(=O)(=O)CC(=O)Nc2cc(C)on2)cc1,94,104,92,96,102
COc1ccc(Nc2cc(C)nc(NCc3ccccc3)n2)cc1,106,102,103,99,106
O=C1NC(Cc2ccccc2)C(=O)Nc2ccc(Br)cc21 (stereo unspecified),103,109,100,109,106
COc1ccccc1CNC(=O)CN(C)S(=O)(=O)c1ccc(Br)s1,?,?,?,21*[may fluoresce violet],?
SMILES,AGP1-GFP MLPCN,MEP2 TOR yeast,LAP4-GFP MLPCN,RPL19A TOR yeast,CIT2 TOR yeast
O=C(CSc1nnc(-c2ccccc2F)o1)NC(=O)Cc1ccccc1,99,103,99,100,104
CCCCC(=O)Nc1nn(C)c2nc3c(C)cccc3cc12,?,359*[may fluoresce violet],97,42*[may fluoresce violet],?
COc1ccc(-c2cccc3c2NC(=O)C3=O)cc1OC,98,97,93,97,97
COc1ccc(OC)c(NC(=O)c2cccc3c2C(=O)N(C2CCCCC2)C3)c1,17,161,87,29*,111
Nc1ccc(C(=O)O)c(O)c1,84,94,384*![may fluoresce red],?,79
COc1ccc(NC(=O)c2cccc3c2C(=O)N(C2CCCCC2)C3)cc1,97,99,96,95,92
CNC(=O)/C(C#N)=C/c1c(N2CCCCCC2)nc2ccccn2c1=O,21,216*,93,77,80
COc1ccc(-c2[nH]ncc2N=Nc2ccccc2)cc1,80,104,151*,101,89
COc1cccc2sc(N(CCN(C)C)C(=O)/C=C/c3cccs3)nc12,?,193*[may fluoresce violet],91,52,?
Cc1cc(OCc2ccc(C(=O)NN=C3CCCC3)cc2)ccc1Cl,121,96,174*,97,95
O=S(=O)(NCCc1ccccn1)c1ccc(OC(F)(F)F)cc1,123,112,111,95,171*[may fluoresce green]
CCOC(=O)N/C(N)=N/c1nc2ccccc2s1,89,108,168*,89,86
CN(C)/C=C1\C(=O)Nc2ccccc21,107,109,96,/,111
Cc1ccccc1OC1CCN(C(=O)C2CCC(=O)N(C3CCCC3)C2)CC1 (stereo unspecified),105,99,156*,88,100
CCCCC[C@H](O)/C=C/[C@@H]1[C@@H](CCCCCCC(=O)O)[C@@H](O)C[C@H]1O,109,150,175*,81,101
COc1ccc(CC(NC(C)=O)C(=O)NC2CCN(c3nnnn3-c3ccccc3)CC2)cc1 (stereo unspecified),?,205*[may fluoresce violet],92,30*[may fluoresce violet],?
O=C(O)C(c1ccccc1)N1C(=O)/C(=C/c2cccs2)SC1=S (stereo unspecified),100,94,105,99,100
O=C(/C(=C/c1ccccc1)n1cncn1)c1ccc(Cl)cc1Cl,83,88,151*,98,70
COc1ccc(NC(=O)Nc2c(O)ccc3ccccc23)cc1,?,?,96,22*[may fluoresce violet],?
CCN1/C(=C\C(=S)Nc2ccccc2)Sc2ccccc21,98,97,146,91,98
Cc1cc(C)c(S(=O)(=O)Nc2cccc(C(=O)O)c2)cc1S(=O)(=O)Nc1cccc(C(=O)O)c1,100,100,102,102,97
c1ccc(N2CCN(Cc3ccnc4ccccc34)CC2)cc1,/,100,98,102,108
CCN(CC)S(=O)(=O)c1ccc(C(=O)OCC(=O)NC2CCCC2)cc1,92,105,97,100,101
NS(=O)(=O)c1ccc(NC(=O)COc2ccc(Cl)cc2)cc1,94,97,92,101,98
C/C(=C\c1ccccc1)C(=O)Nc1ccc(Cl)cn1,103,112,83,104,116
COc1ccc(Nc2nc(-c3sc(N)nc3C)cs2)cc1,?,213*[may fluoresce violet],?,40*[may fluoresce violet],?

# Source: PubChem (NMMLSC)
